Source: PubChem BioAssay (Tox21)
Records with an inconclusive call do not appear. The source made the active and inactive calls. Unless noted, calls come from the whole dose curve; as a rule, active = well fitted curve in the direction sought with a large enough effect in the repeat runs; inconclusive = weak or mixed curves; inactive = no such curve, though single readings can be large; an effect the other way counts as inactive or inconclusive.

What was measured:
[1] = qHTS assay to identify small molecule antagonists of the glucocorticoid receptor (GR) signaling pathway - cell viability counter screen (AID 720693); note: nearly all actives have a fitted effect of over 55% in size
[2] = qHTS assay for identifying genotoxic compounds that show differential cytotoxicity against isogenic chicken DT40 cell lines with known DNA damage response pathways - wild type cell line (AID 743012); note: nearly all actives have a fitted effect of over 60% in size; note: potency is the fitted concentration of half-maximal effect
How it was run: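 Quantitative HTS on parental DT40 cells: 40 h compound treatment at 37 C/5% CO2, with viability then determined by CellTiter-Glo luminescence. Values serve as the DNA repair-proficient reference for differential cytotoxicity.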

[3] = qHTS assay for identifying genotoxic compounds that show differential cytotoxicity against isogenic chicken DT40 cell lines with known DNA damage response pathways - Rev3 mutant cell line (AID 743014); note: nearly all actives have a fitted effect of over 55% in size; note: potency is the fitted concentration of half-maximal effect
[4] = qHTS assay to identify small molecule antagonists of the androgen receptor (AR) signaling pathway - cell viability counter screen (AID 743033; note: nearly all actives have a fitted effect of over 45% in size)
[5] = qHTS assay to identify small molecule antagonists of the androgen receptor (AR) signaling pathway using the MDA cell line - cell viability counter screen (AID 743041; note: nearly all actives have a fitted effect of over 45% in size)
How it was run: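 Cells were plated at 3,000 per well and left 5 h. Compounds in DMSO were then pinned in, followed by R1881. After 16 h at 37C, CellTiter-Fluor fluorescence gave viability.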

[6] = target: Androgen receptor (Homo sapiens) (UniProt P10275); experiment: qHTS assay to identify small molecule antagonists of the androgen receptor (AR) signaling pathway (AID 743035; active = well fitted inhibition curve with a large enough effect in the signal ratio in the repeat runs, not every such curve was filed as active; the % refers to the signal ratio)
Sequence of Androgen receptor (Homo sapiens) (P10275 whole entry, looked up): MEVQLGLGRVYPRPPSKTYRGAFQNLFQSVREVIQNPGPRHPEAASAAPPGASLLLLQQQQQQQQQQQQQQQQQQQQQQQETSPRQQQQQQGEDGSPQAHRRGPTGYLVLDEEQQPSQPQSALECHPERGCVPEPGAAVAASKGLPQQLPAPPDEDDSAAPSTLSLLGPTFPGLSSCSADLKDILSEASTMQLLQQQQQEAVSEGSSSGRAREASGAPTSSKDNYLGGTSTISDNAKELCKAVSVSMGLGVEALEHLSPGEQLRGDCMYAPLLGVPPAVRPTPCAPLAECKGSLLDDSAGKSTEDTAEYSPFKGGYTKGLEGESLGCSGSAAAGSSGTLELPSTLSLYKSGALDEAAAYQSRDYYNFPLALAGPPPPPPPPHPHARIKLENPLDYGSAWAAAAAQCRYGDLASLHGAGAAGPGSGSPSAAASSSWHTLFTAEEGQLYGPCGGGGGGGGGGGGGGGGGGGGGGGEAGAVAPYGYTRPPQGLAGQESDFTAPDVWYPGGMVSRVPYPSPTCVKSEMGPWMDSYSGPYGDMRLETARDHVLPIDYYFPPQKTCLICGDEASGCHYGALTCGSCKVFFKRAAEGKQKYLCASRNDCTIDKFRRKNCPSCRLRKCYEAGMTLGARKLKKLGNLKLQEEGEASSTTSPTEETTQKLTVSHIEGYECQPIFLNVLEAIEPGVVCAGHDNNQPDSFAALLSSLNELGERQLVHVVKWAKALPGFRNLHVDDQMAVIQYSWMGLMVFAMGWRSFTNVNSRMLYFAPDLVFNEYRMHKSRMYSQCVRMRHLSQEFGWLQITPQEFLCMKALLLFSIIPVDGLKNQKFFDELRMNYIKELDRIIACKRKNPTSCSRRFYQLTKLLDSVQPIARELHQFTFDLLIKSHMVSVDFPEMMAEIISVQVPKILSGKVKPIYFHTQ
How it was run: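 Cell line: GeneBLAzer AR-UAS-bla GripTite (HEK293). Stimulus: R1881 added after compound. Exposure: 16 h, 37C, 5% CO2. Readout: LiveBLAzer B/G FRET fluorescence after 2 h at room temperature.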

[7] = target: Androgen receptor (Homo sapiens) (UniProt P10275); experiment: qHTS assay to identify small molecule agonists of the androgen receptor (AR) signaling pathway (AID 743036; active = well fitted activation curve with a large enough effect in the signal ratio in the repeat runs, with a control signal flat, not every such curve was filed as active; the % refers to the signal ratio)
How it was run: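 HEK293 cells stably carrying a UAS-driven beta-lactamase reporter (GeneBLAzer AR-UAS-bla-GripTite) were plated at 2,000 cells/well, rested 4 h at 37C, then exposed to compounds in DMSO for 16 h. LiveBLAzer B/G FRET substrate was added for 2 h at room temperature; fluorescence read.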

[8] = target: Androgen receptor (Homo sapiens) (UniProt P10275); experiment: qHTS assay to identify small molecule agonists of the androgen receptor (AR) signaling pathway using the MDA cell line (AID 743040; note: nearly all actives have a fitted effect of over 20% in size; note: potency is the fitted concentration of half-maximal effect)
How it was run: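 Cells plated, 5 h at 37C/0% CO2; compound or DMSO pinned; 16 h at 37C; ONE-Glo added; luminescence measured after 30 min at room temperature. Reporter line: MDA-kb2 with MMTV-luciferase responsive to AR and GR.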

[9] = target: Androgen receptor (Homo sapiens) (UniProt P10275); experiment: qHTS assay to identify small molecule antagonists of the androgen receptor (AR) signaling pathway using the MDA cell line (AID 743042; note: nearly all actives have a fitted effect of over 55% in size)
How it was run: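 Antagonist mode: compounds plus R1881 agonist added to MDA-kb2 AR-luc cells, incubated 16 h at 37C. Luciferase reporter luminescence quantified, with multiplexed CellTiter-Fluor readout for cell viability.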

[10] = qHTS assay for identifying genotoxic compounds that show differential cytotoxicity against isogenic chicken DT40 cell lines with known DNA damage response pathways - Rad54/Ku70 mutant cell line (AID 743015); note: nearly all actives have a fitted effect of over 60% in size; note: potency is the fitted concentration of half-maximal effect
% is set by controls: 0 for no effect and ±100 for the full control effect.

NS(=O)(=O)c1cc(C2(O)NC(=O)c3ccccc32)ccc1Cl (configuration not stated)
inactive: outcome [1] | Potency [2] | Potency [3] | outcome [4] | Potency [5]

COC(=O)c1ccc(C(=O)OC)c(C(=O)OC)c1
inactive: outcome [1] | Potency [2] | Potency [3] | outcome [4] | Potency [5]

CCOC(=O)Nc1ccc2c(c1)N(C(=O)CCN1CCOCC1)c1ccccc1S2
inactive: outcome [1] | Potency [2] | Potency [3] | outcome [4] | Potency [6] | outcome [7] | Potency [5] | outcome [9]
active: Potency [8] 12.7 µM

NCC[C@H](O)C(=O)N[C@@H]1C[C@H](N)[C@@H](O[C@H]2O[C@H](CN)[C@@H](O)[C@H](O)[C@H]2O)[C@H](O)[C@H]1O[C@H]1O[C@H](CO)[C@@H](O)[C@H](N)[C@H]1O
inactive: outcome [1] | Potency [2] | Potency [10] | outcome [4] | Potency [6] | outcome [7] | Potency [8] | Potency [5] | outcome [9]

CCOC(=O)[C@H](CCc1ccccc1)N[C@@H](C)C(=O)N1CCC[C@H]1C(=O)O
inactive: outcome [1] | Potency [2] | Potency [3] | outcome [4] | Potency [5]

CCC(=O)Nc1cccc(N)c1
inactive: outcome [1] | Potency [2] | Potency [10] | outcome [4] | Potency [5]

O=C(O)/C=C/c1ccc(Cn2ccnc2)cc1
inactive: outcome [1] | Potency [2] | Potency [10] | outcome [4] | Potency [5]

C=C(C)[C@H]1CC=C(C)CC1
inactive: outcome [1] | Potency [2] | Potency [3] | outcome [4] | Potency [5]

CC(C)c1ccc2oc3nc(N)c(C(=O)O)cc3c(=O)c2c1
active: Potency [8] 11.9 µM
inactive: outcome [1] | Potency [2] | Potency [3] | outcome [4] | Potency [6] | Potency [5] | outcome [9]

CSc1nc(NC2CC2)nc(NC(C)(C)C)n1
active: Potency [2] 54.5 µM | Potency [10] 54.5 µM
inactive: outcome [1] | outcome [4] | Potency [5]

CCCCNc1ccccc1
inactive: outcome [1] | Potency [2] | Potency [10] | outcome [4] | Potency [6] | Potency [8] | Potency [5] | outcome [9]

CCCC=O
inactive: outcome [1] | Potency [2] | Potency [3] | outcome [4] | Potency [5]

COc1ccc(NC(C)=O)cc1
inactive: outcome [1] | Potency [2] | Potency [3] | outcome [4] | Potency [6] | outcome [7] | Potency [8] | Potency [5] | outcome [9]

Nc1cc(N)cc(C(=O)O)c1
inactive: outcome [1] | Potency [2] | Potency [3] | outcome [4] | Potency [5]

OCC(CO)(CO)COCC(CO)(CO)CO
inactive: outcome [1] | Potency [2] | Potency [10] | outcome [4] | Potency [5]

Cc1cc(C)c(NC(=O)CN(CC(=O)O)CC(=O)O)c(C)c1Br
inactive: outcome [1] | Potency [2] | Potency [3] | outcome [4] | Potency [5]

O=[N+]([O-])c1ccc(CCO)cc1
inactive: outcome [1] | Potency [2] | Potency [10] | outcome [4] | Potency [5]

O=S(=O)(c1cccc2cnccc12)N1CCCNCC1
inactive: outcome [1] | Potency [2] | Potency [3] | outcome [4] | Potency [5]

CCCCCCCCCCCCI
active: Potency [2] 54.7 µM | Potency [3] 7.73 µM
inactive: outcome [1] | outcome [4] | Potency [5]

CCCCCCCCCCCCCCCCCC(=O)OCCCCCCCCCCCCCC(C)C
inactive: outcome [1] | Potency [2] | Potency [3] | outcome [4] | Potency [5]

C/C=C1\C(=O)C[C@H]2[C@@H]3CCC4=CC(=O)CC[C@]4(C)[C@H]3CC[C@]12C
active: Potency [2] 18.9 µM | Potency [3] 10.7 µM | Potency [10] 13.4 µM
inactive: outcome [1] | Potency [5]

C1COCCO1
inactive: Potency [3] | outcome [7]

CCN1CCN(c2cc3c(cc2F)c(=O)c(C(=O)O)cn3C2CC2)CC1
inactive: outcome [7]

COc1nc(C)nc(N)n1
inactive: outcome [1] | Potency [3] | Potency [10] | outcome [4] | Potency [5]

COc1cc(CCC(C)=O)ccc1O
inactive: outcome [1] | Potency [3] | outcome [4] | Potency [8] | Potency [5] | outcome [9]

C=CC(=O)N1CCOCC1
inactive: outcome [1] | Potency [3] | Potency [10] | outcome [4] | Potency [5]

CNc1ncnc2nc[nH]c12
inactive: outcome [1] | Potency [3] | Potency [10] | outcome [4] | Potency [5]

FC(F)(F)C(F)(F)C(F)(F)C(F)(F)C(F)(F)C(F)(F)C(F)(F)C(F)(F)C(F)(F)C(F)(F)F
inactive: viability change, negative = cytotoxic [1] -1.03% [at 7.04 µM] | activity, negative = cytotoxicity [3] -1.46% [at 8.53 µM] | activity change, negative = cytotoxicity [4] 0.133% [at 7.04 µM] | viability change, negative = cytotoxic [5] 6.81% [at 8.47 µM]

Cc1onc(-c2ccccc2)c1-c1ccc(S(N)(=O)=O)cc1
inactive: outcome [1] | Potency [3] | outcome [4] | Potency [5]

CO[Si](CCCNCCC[Si](OC)(OC)OC)(OC)OC
inactive: outcome [1] | Potency [3] | Potency [10] | outcome [4] | Potency [5]

CCCCCCOC(=O)c1ccccc1O
inactive: outcome [1] | Potency [10] | outcome [4] | Potency [6] | Potency [8] | Potency [5] | outcome [9]
active: Potency [3] 27.3 µM

Oc1cc(O)c2c(c1)O[C@H](c1ccc(O)c(O)c1)[C@H](O)C2
inactive: outcome [1] | Potency [3] | Potency [10] | outcome [4] | Potency [5]

CCO[Si](C)(OCC)OCC
inactive: outcome [1] | Potency [3] | Potency [10] | outcome [4] | Potency [5]

NC(=S)Nc1cccc2ccccc12
inactive: viability change, negative = cytotoxic [1] -9.87% [at 7.04 µM] | activity, negative = cytotoxicity [3] -8.62% [at 8.53 µM] | activity change, negative = cytotoxicity [4] 0.303% [at 7.04 µM] | viability change, negative = cytotoxic [5] -0.0936% [at 8.47 µM]
